Among all 56,000 compounds or so, about 710 (1.3%) were called active. This excerpt belongs to a sample that is enriched for actives. Values without a mark were called inactive.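 How the source made its calls: active means inhibition above the mean inhibition of all tested compounds plus 3 SD (cut at about 28% in these data); inactive means the rest.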
Experiment: cytotoxicity toward Jurkat T cells, primary screen, cytotoxicity control, cell-based, Jurkat E6.1, 60K MLSMR library (AID 463)
Settings: Jurkat E6.1 viability, ATP luminescence, 48 h; at 4 µM; hits give high values

| SMILES | inhibition |
| --- | --- |
| O=C(O)CCSc1nnc(-c2ccccc2)n1-c1ccccc1 | -2.8% |
| CC(C)NS(=O)(=O)c1ccc(NC(=O)c2cccnc2)cc1 | 0.7% |
| Cc1nc(CNS(=O)(=O)c2cccnc2)cs1 | 2.3% |
| COc1ccc(-c2n[nH]c(C)c2-c2ccc(OC)c(OC)c2)c(O)c1 | 52% (active) |
| CN(C)CCCn1c(N)c(C#N)c2nc(C#N)c(C#N)nc21 | 1.9% |
| CS(=O)(=O)N1CCN(C(=O)c2cc3ccccc3oc2=O)CC1 | -5.4% |
| COc1cc(C2C(C#N)=C(C)NC3=C2C(=O)CC(C)(C)C3)ccc1O (configuration not stated) | 5% |
| CCc1cc(=O)oc2cc(OCC(=O)N3CCCc4ccccc43)ccc12 | -8.4% |
| Cc1ccccc1CN1CCN(C(=O)c2cccc(F)c2)CC1 | -5% |
| CC(C)Cc1cc(C(=O)NCCc2ccccc2)no1 | 6% |
| CC(=O)Oc1cccc(N2C(=O)C3CC=C(Cl)CC3C2=O)c1 (configuration not stated) | -1.4% |
| O=S(=O)(Nc1ccc2nc(-c3ccco3)[nH]c2c1)c1ccccc1 | 4.2% |
| Cc1nn(CC(=O)Nc2ccc3c(c2)nc(CN2CCCCC2)n3C)c(=O)c2ccccc12 | 1.4% |
| CCC(=O)Nc1ccc(C(=O)Nc2ccc3c(c2)C(=O)N(CC2CCCO2)C3=O)cc1 (configuration not stated) | -3.3% |
| CCOc1ccc(Nc2oc(Cc3ccccc3)nc2C#N)cc1 | -0.9% |
| Cc1cc(C(=O)OCC(=O)NCc2ccco2)c(C)n1-c1ccccc1 | 75.4% (active) |
| c1cnn(-c2cc(N3CCOCC3)ncn2)c1 | -0.2% |
| C=CCSc1nc2c(c(=O)[nH]1)C(C(C)C)C(C#N)=C(N)O2 (configuration not stated) | 0.8% |
| COc1ccc(-n2nnnc2SCC(=O)c2ccc(OC)c(OC)c2)cc1 | 7.1% |
| O=C(Cn1cnc2c(cnn2-c2ccccc2)c1=O)NCc1ccccc1 | 35.9% (active) |
| Nc1c(C(=O)NCc2ccccc2)nnn1Cc1cccc(Cl)c1 | 83.8% (active) |
| Cc1cc(Nc2cccc(F)c2)n2ncnc2n1 | 0.2% |
| CCCCN=C(N)/C(C(=O)OCC)=C(\O)c1ccc(OC)cc1 | -0.7% |
| O=C(Nc1ccc2c(c1)nc1n2CCCCC1)c1cc(S(=O)(=O)N2CCOCC2)ccc1Cl | 34.5% (active) |
| Cc1ccc(S(=O)(=O)C2(S(=O)(=O)c3ccc(C)cc3)CCCC2)cc1 | 84% (active) |

| SMILES | inhibition |
| --- | --- |
| C=CCn1c(=N)n(CC(O)COc2ccc(OC)cc2)c2ccccc21 (configuration not stated) | -0.5% |
| O=C(Nc1nc(-c2ccncc2)cs1)C1COc2ccccc2O1 (configuration not stated) | 7.3% |
| COc1cccc(N2CCN(C(=O)C3CCCN(S(=O)(=O)c4cnc[nH]4)C3)CC2)c1 (configuration not stated) | 0.4% |
| CCNS(=O)(=O)c1ccc(NC(=O)Nc2cccc(OC)c2)cc1 | -3.7% |
| COc1cc(NS(=O)(=O)c2ccc(NC(C)=O)cc2)cc(OC)c1 | 37.3% (active) |
| O=C(c1cccc(S(=O)(=O)N2CCOCC2)c1)N1CCOCC1 | 0% |
| Cc1ccc2nc(-c3ccc(SCC(=O)Nc4cc(C)on4)nc3)[nH]c2c1 | -5.8% |
| COc1ccc(-n2nnc3c(=O)n(CC(=O)OCc4ccccc4)cnc32)cc1 | 7% |
| O=C1CCCN1CCCNc1ncnc2c1[nH]c1ccccc12 | 2.2% |
| COc1ccccc1N1CCN(C(=O)CN(Cc2ccc(Cl)cc2)S(C)(=O)=O)CC1 | 9.3% |
| CC1=NC2(CCCc3c2no[n+]3[O-])N(O)C1(C)C (configuration not stated) | 12.1% |
| Cc1ccc(S(=O)(=O)NCc2csc(C)n2)c(C)c1 | -3.9% |
| Nc1nonc1-c1nc2ccccc2n1CCC(=O)O | 1.7% |
| COc1ccc(NS(=O)(=O)c2ccc(NC(C)=O)cc2)cc1OC | 31.3% (active) |
| Cc1cccc(NC(=O)COc2ccccc2C)n1 | 8.1% |
| COCCn1c(SCC(=O)Nc2cc(Cl)ccc2OC)nc2c(c1=O)SC(C)C2 (configuration not stated) | 6.8% |
| COC(=O)COc1ccc(S(=O)(=O)N2CCOCC2)cc1 | -6.6% |
| O=C(COc1ccccc1Cl)Nn1cnnc1 | 4.2% |
| CCn1nnc(NC(=O)c2cc(Cl)c(OC)c(Cl)c2)n1 | -2% |
| C=CCNC(=O)CCCOc1cccc(C)c1 | 4.8% |
| Cc1cc(C)cc(N(CC(=O)Nc2c(C)n(C)n(-c3ccccc3)c2=O)S(C)(=O)=O)c1 | -5.2% |
| CCCc1[nH]nc2c1C(c1ccc(OC(=O)c3ccco3)cc1)C(C#N)=C(N)O2 (configuration not stated) | 0.7% |
| Cc1ccc(S(=O)(=O)Nc2ccc3ncccc3c2)cc1 | 69.4% (active) |
| Cc1cc(N(C)C)cc(C)[n+]1[O-] | -7.1% |
| CCOC(=O)c1c(NC(=O)c2ccc(Br)o2)sc2c1CCCC2 | 6.2% |

| SMILES | inhibition |
| --- | --- |
| O=S(=O)(NCC1CCCO1)c1ccc2ccccc2c1 (configuration not stated) | -0.5% |
| CC(=O)N1CCN(C(=O)c2cccc(S(=O)(=O)Nc3ccc(C)cc3)c2)CC1 | -0.6% |
| O=C(Nc1nc(-c2ccc3c(c2)OCO3)cs1)c1ccncc1 | 44% (active) |
| CC(=O)Nc1cccc(Oc2cc(C#N)c(C#N)cc2N2CCOCC2)c1 | 1.2% |
| CCOC(=O)CSc1nnc(-c2cccc(Br)c2)o1 | -6.1% |
| COc1ccc(OCC(=O)N2CCOCC2)cc1 | -4.3% |
| CCN1CCCC1CNc1ncnc2c1[nH]c1ccc(F)cc12 (configuration not stated) | 3.2% |
| Cc1cccc(-n2c(O)c(C=Nc3ccccc3N)c(=O)[nH]c2=O)c1 | 46.2% (active) |
| Cc1ccccc1C(=O)NCCN=C1NS(=O)(=O)c2ccccc21 | 3.3% |
| CCOC(=O)c1[nH]c2c(c1C)C(=O)CC(c1ccc(N(C)C)cc1)C2 (configuration not stated) | 1% |
| Cn1c(NC(=O)c2ccc3c(c2)OCO3)cc(=O)n(C)c1=O | -10.9% |
| COc1nc(Oc2ccc(=O)n(C)n2)nc(N(C)C)n1 | 4.9% |
| CCOc1ccccc1C(=O)NCCCn1ccnc1 | 9.7% |
| CC1CCCCN1S(=O)(=O)c1ccc(C(=O)Nc2nnc(-c3cccs3)o2)cc1 (configuration not stated) | 101% (active) |
| COc1ccc2[nH]c3ccc(OC)cc3c2c1 | -4.4% |
| CCOc1cc(NC(=O)c2ccco2)c(OCC)cc1NC(=O)COc1ccccc1 | 0.4% |
| CCCc1[nH]nc2c1C(C1CC=CCC1)C(C#N)=C(N)O2 (configuration not stated) | 5.6% |
| O=C1CCC(Cc2ccccc2)N1 (configuration not stated) | 0.5% |
| CCCC(NS(=O)(=O)c1ccc(OC)cc1)C(=O)O (configuration not stated) | 0.8% |
| CCOC(=O)C1CCN(C(c2cc3cc(C)cc(C)c3[nH]c2=O)c2nnnn2C2CCCCC2)CC1 (configuration not stated) | -0.3% |
| O=C(O)c1ccc(F)c(S(=O)(=O)Nc2ccccc2)c1 | 6.8% |
| CCOc1ccc(Cn2nnc(C(=O)NCc3ccccc3)c2N)cc1 | 2.3% |
| CCOC(=O)CSc1nnc(CNc2nc(-c3ccccc3)cs2)n1C | 0% |
| CCOC(=O)COc1ccc(Cl)cc1C1NC(=O)NC(C)=C1C(C)=O (configuration not stated) | -2.2% |
| Nc1nonc1-c1nc2ccccc2n1Cc1ccc(F)cc1 | 20.3% |

| SMILES | inhibition |
| --- | --- |
| COc1ccc(NC(=O)c2cccc(NC(=O)c3ccco3)c2)c(OC)c1 | -4.5% |
| CCc1nnc(NC(=O)c2ccc(S(=O)(=O)NC3CCCCC3)cc2)s1 | 27.4% |
| CCOC(=O)c1c(-c2ccc(C)cc2C)csc1NC(=O)CSc1nnnn1C | 28.5% (active) |
| COc1cc(N=Cc2c(O)[nH]c3ccccc23)cc(OC)c1OC | 63% (active) |
| Cn1c(=O)[nH]c(=O)c2c1nc(CN1CCN(c3ccccc3F)CC1)n2CCc1ccccc1 | 0% |
| COc1cc(Cl)c(S(=O)(=O)n2cnc(C)c2)cc1Cl | 2.3% |
| Cc1ccc(S(=O)(=O)NC(=O)N2CCCC(C)(C)C2)cc1 | -5.4% |
| O=c1c2ccccc2nc(CSc2nnnn2-c2ccccc2)n1-c1ccccc1 | -1.7% |
| CCCC(=O)Nc1ccc(C(=O)NCCCn2ccnc2)cc1 | -15.7% |
| CCOC(=O)CSC1=C(C#N)C(c2ccco2)C(C(=O)OCc2ccccc2)=C(C)N1 (configuration not stated) | 7.5% |
| Cc1ccc(-c2noc(CSc3nnnn3-c3ccccc3)n2)cc1 | -2.2% |
| CCC(C)Sc1nnc(-c2c[nH]c3ccccc23)n1CCOC (configuration not stated) | 6% |
| C=C(C)COc1ccc(-c2n[nH]c(C)c2-c2ccccc2OC)c(O)c1 | 5.8% |
| O=C(Nc1cccc(F)c1)c1ccc(S(=O)(=O)N2CCCC2)cc1 | 1.7% |
| COc1ccc(N2C(=O)CN=C2Nc2cccc(C)c2C)cc1OC | -3% |
| CC(C)(O)C#Cc1ccc(C(=O)N2CCC(C(N)=O)(N3CCCCC3)CC2)cc1 | -6.2% |
| CC(C)Cc1cc(C(=O)Nc2cc(Br)ccc2O)no1 | 60.7% (active) |
| O=C(c1ccccc1)c1cccn1CC(=O)N1CCN(c2ccc(F)cc2)CC1 | -0.4% |
| CC(=O)Oc1ccc(C)cc1N1C(=O)c2ccc(C(=O)O)cc2C1=O | -10.1% |
| CCOc1c(OC)cc(C2C(C#N)=C(N)Oc3n[nH]c(-c4ccncc4)c32)cc1OC (configuration not stated) | -1.9% |
| CCc1ccc(N(CC)c2ncnc3nc[nH]c23)cc1 | 0.9% |
| CC1CN(c2cc(=O)n(-c3cccc(Br)c3)c(=O)[nH]2)CC(C)O1 (configuration not stated) | 1.2% |

Reference: PubChem BioAssay AID463 (The Scripps Research Institute Molecular Screening Center, 2006)
